hcDAF12 agonist – H. contortus DAF-12 nuclear receptor activators, primary screen, cell-based, luminescence, HEK293, lit1-tk-luc reporter; 370,000 tested, 1.4% active; AID 652067, 2013; HEK293 hcDAF-12 lit1-tk-luc reporter; 0% DMSO, 100% Δ7-dafachronic acid; activation, % at 6.8 µM;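 active = activation above the mean of all tested compounds plus 3 SD, cut at about 5.5% in these data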;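 also: 100% = response to 3 µM Δ7-dafachronic acid high control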
DAX1 inh-1 – DAX1 (NR0B1) inhibitors, primary screen, cell-based, HEK293, Gal4-DAX1, luciferase luminescence; 340,000 tested, 0.99% active; inhibition, % at 6.75 µM; HEK293 Gal4-DAX1 luciferase reporter; Nuclear receptor subfamily 0 group B member 1 (Homo sapiens), P51843;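 active = inhibition above the mean over all tested compounds plus 3 SD, cut at about 4.2% in these data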;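 also: 0% = DAX1-transfected cells with DMSO and 100% = empty-vector control cells with DMSO; inhibition shows as a rise in luminescence from relieved DAX1 repression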
Target sequence (P51843 207-470 limits assumed): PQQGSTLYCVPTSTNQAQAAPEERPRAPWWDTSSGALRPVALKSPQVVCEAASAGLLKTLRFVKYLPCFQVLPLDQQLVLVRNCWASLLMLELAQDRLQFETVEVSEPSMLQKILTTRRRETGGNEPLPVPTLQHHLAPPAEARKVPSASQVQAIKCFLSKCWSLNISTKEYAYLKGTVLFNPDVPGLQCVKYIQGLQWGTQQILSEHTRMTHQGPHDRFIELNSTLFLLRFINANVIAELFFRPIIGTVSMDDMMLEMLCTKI
hgDAF-12 ag – H. glycines DAF-12 receptor agonists, primary screen, cell-based, luminescence, HEK293, GAL4 fusion, UAS-luciferase | 370,000 tested, 1.8% active | activation, % at 6.8 µM | Nuclear hormone receptor DAF-12 (Heterodera glycines), GAL4 fusion | HEK293 GAL4-hgDAF12 UAS-luciferase reporter, agonist luminescence; normalized to butyrate control;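 active = activation above a cutoff set at the mean of all screened compounds plus 3 SD, cut at about 10% in these data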;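 also: 0% = DMSO wells and 100% = sodium butyrate wells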
ssDAF-12 act – S. stercoralis DAF-12 nuclear receptor activators, primary screen, cell-based, luminescence, HEK293, GRIP1 co-expression, lit1-tk-luc; activation, % at 6.8 µM; Nuclear hormone receptor DAF-12 (Strongyloides stercoralis); HEK293 ssDAF-12/GRIP1 lit1-tk-luc reporter; % of 3 µM dafachronic acid response; 370,000 tested, 1% active;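 active = activation above the mean over all tested compounds plus 3 SD, cut at about 0.9% in these data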;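 also: 0% = DMSO-only wells and 100% = 3 µM delta7-dafachronic acid wells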
DAX1 inh-2 – DAX1 (NR0B1) inhibitors on StAR promoter, primary screen, cell-based, luminescence, SF-1 (NR5A1), full-length DAX-1; 370,000 tested, 1.1% active; inhibition, % at 6.8 µM; HEK293T StAR-luciferase reporter, SF-1/DAX-1 repression relief;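 active = inhibition above the mean over all tested compounds plus 3 SD, cut at about 3.6% in these data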;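 also: 0% = DAX-1 cells with DMSO and 100% = cells lacking DAX-1 with DMSO; higher inhibition means more luminescence from relief of DAX-1 repression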
LXR ag – LXR agonists, Gal4 luciferase reporter, confirmation, counter-screen for hcDAF-12 agonist project, cell-based, luminescence, HEK293, H. contortus campaign; shares compounds with hcDAF12 agonist; activation, % at 6.8 µM; AID 743027, 2013; HEK293 Gal4-LXR tk-luc reporter, 24 h; normalized: DMSO 0%, positive control 100%; 3,400 tested, under 10 active;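 active = mean percent activation of the reporter above a cutoff set as the average over tested compounds plus their standard deviation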
hcDAF12 conf – H. contortus DAF-12 receptor agonists, confirmation, cell-based, luminescence, HEK293, lit1-tk-luc, triplicate; HEK293 hcDAF-12 lit1-tk-luc reporter; % of Δ7-dafachronic acid response; shares compounds with hcDAF12 agonist; activation, % at 6.8 µM; 3,400 tested, 61% active; AID 743032, 2013;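 active = mean activation across triplicate tests above the threshold derived from the earlier primary screen, cut at about 5.5% in these data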;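 also: 0% = DMSO only wells and 100% = 3 µM Δ7-dafachronic acid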
An asterisk follows results filed as active; . = no result given. In the library only some 4.1% were active in any assay of this set; here they are far more common.

SMILES	hcDAF12 agonist	DAX1 inh-1	hgDAF-12 ag	ssDAF-12 act	DAX1 inh-2	LXR ag	hcDAF12 conf
FC(F)(F)c1nnc2ccc(NCc3ccccc3)nn12	-1	-1	-1	-1	0	.	.
Nc1cccc(C2=Nc3cccc4cccc(c34)N2)c1	8.5*	0	4	0	1	0	5.7*
CC(C)CCNC(=O)C1CC(c2ccccc2[N+](=O)[O-])=NO1 (centres undefined)	7.2*	2	4	0	0	0	4
O=C(OCC(=O)N1CCOCC1)c1ccccc1OCc1ccc(Cl)cc1	0	3	4	-1	1	.	.
Cn1c(O)c(N=Nc2nc(-c3ccccc3)cs2)c2ccccc21	12*	1	2	0	0	0	7.4*
Cc1cccc(N=C2NN=C(c3c(C)[nH]c4ccccc34)CS2)c1	7.9*	-1	2	-1	-1	0	3
CCCC(=O)NNC(=O)c1ccoc1C	-1	0	2	-1	0	.	.
Cc1ccc(NC(=O)C2Oc3ccccc3OC2C)cc1 (centres undefined)	9.1*	0	2	0	0	0	6.9*
COc1cccc(NC(=O)c2cc3ccccc3oc2=O)c1	7.2*	3	13*	0	3	1	8.7*
COc1cc(OC)cc(C(=O)Nn2cc(C(=O)Nc3c(F)cccc3F)c3ccccc3c2=O)c1	1	0	-3	-1	-1	.	.
c1ccc(-c2nnc(-c3ccccn3)s2)nc1	9.6*	-3	13*	1.0*	2	2	14*
CCOC(=O)c1cnc2cc(F)c(F)cc2c1N1CCOCC1	-3	-2	1	-1	0	.	.
Cc1ccc(C2(C)NC(=O)N(CC(=O)N(C)CC(=O)Nc3cccc4ccccc34)C2=O)cc1 (centres undefined)	3	-1	0	0	0	.	.
Cn1c(O)c(N=Nc2ccccc2[N+](=O)[O-])c2ccccc21	11*	2	11*	2.6*	1	0	9.0*
O=C(Nc1ccc(C(O)(C(F)(F)F)C(F)(F)F)cc1)c1ccc(F)cc1Cl	-1	.	5	-1	.	.	.
CCOC(=O)c1cc(NC(=O)c2ccc(Cl)cc2)c(=O)n2c1oc1ccc(Cl)cc12	9.3*	-1	4	-1	0	0	-2
O=C(Cc1nnc(NC(=O)c2ccccc2)s1)N/N=C/c1cccc(O)c1	-1	0	1	-1	0	.	.
Cc1cc(C)n(-c2ccc(OCC(=O)O)nn2)n1	0	1	2	-1	1	.	.
CC(=O)OCC(=O)NCC1CCN(C(=O)C(=O)c2cc3ccccc3o2)CC1	-1	.	0	-1	1	.	.
O=C(CN1CC(=O)Nc2ccccc21)NCCc1ccc(Cl)cc1Cl	0	0	-3	-1	0	.	.
Cn1ccnc1SCC(=O)c1c[nH]c2ccccc12	9.3*	2	10	3.8*	3	1	7.4*
O=C(Nc1nc2c(ccc3ccccc32)s1)c1ccco1	6.7*	1	3	1	2	1	4
O=C(Nc1ccccc1N1CCCCC1)c1ccc(-c2cccc(Cl)c2)o1	7.4*	-2	2	-1	0	0	5
COC(=O)[C@]12C[C@H](CC(=O)N3CCCCC3)C(=O)N(Cc3cccc4ccccc34)C1=C[C@H](COCc1ccccc1)O[C@@H]2C	-3	.	-2	0	0	.	.
COc1ccccc1C(=O)NNC(=O)C1CC=CCC1 (centres undefined)	7.2*	2	3	4.0*	0	0	7.2*
SMILES	hcDAF12 agonist	DAX1 inh-1	hgDAF-12 ag	ssDAF-12 act	DAX1 inh-2	LXR ag	hcDAF12 conf
O=C(Nc1ccc(Cl)cc1Cl)c1ccc(Br)o1	8.2*	2	8	0	1	1	6.4*
C[C@H]1COc2cc(Br)ccc2S(=O)(=O)N1Cc1cn(Cc2ccccc2)nn1	-1	.	0	-2	1	.	.
Cc1nc(NC(=O)c2ccc(Cl)cc2)sc1Cc1ccc2c(c1)OCO2	-2	0	4	0	0	.	.
Fc1ccccc1-c1nc(-c2ccccc2)no1	10*	1	10	1.9*	4	2	18*
CCNC(=O)C1(C)CCN(C(=O)c2ccc(OC)c(OC)c2)C1 (centres undefined)	-1	.	3	-1	1	.	.
CC[C@@H](CCCc1ccc(F)cc1)CN(Cc1ccc(OC)cc1)S(=O)(=O)c1ccc(C)cc1	0	.	0	-1	0	.	.
CC(C)CNC(=O)C1CCN(Cc2ccc(OCc3ccccc3)cc2)CC1	7.1*	0	8	0	0	1	3
O=S(=O)(O)c1ccc(N2N=C(c3ccccc3)CC2c2ccccc2)cc1 (centres undefined)	7.4*	1	4	0	0	0	1
COc1cccc(NC(=O)CN(C)C(=O)C2=COCCO2)c1	4	1	1	-1	3	.	.
C[C@H](NS(=O)(=O)c1ccc(Cl)cc1)C(=O)OCC(=O)c1ccc[nH]1	-2	0	1	-2	1	.	.
Cn1nc(C(F)(F)F)c(-c2cccc(C(F)(F)F)c2)c1NC(=O)Nc1ccc(F)cc1	-1	.	-2	-2	0	.	.
O=C(Nc1ccc2c(c1)OCCO2)C(CCc1ccccc1)N1CCC(Cc2ccccc2)CC1 (centres undefined)	1	.	8	-1	2	.	.
Cc1ccc(C(=O)N2CCC[C@@H]2C(=O)N2CCC[C@H]2C(=O)NCc2ccccc2)cc1	-1	.	0	-1	0	.	.
COc1ccc(/C=C\c2nc(=O)c3ccccc3o2)cc1	7.2*	-1	19*	0	4.2*	1	11*
CN1/C(=C\C(=O)c2cccc([N+](=O)[O-])c2)Sc2ccccc21	7.7*	0	13*	0	1	1	5.9*
COc1cccc(C(=O)Nc2nc3ccccc3[nH]2)c1	7.4*	-4	11*	0	3	2	8.0*
Cc1ccc(SC2=C(Sc3ccc(C)cc3)C(=O)c3ccccc3C2=O)cc1	9.7*	3	6	1	2	0	2
Cc1ccnc(NC(=S)NC(=O)c2cccs2)c1	14*	4	19*	2.1*	4.3*	2	11*

Screens from PubChem BioAssay.
